Structures can show the parent of a compound that is named as a salt.
tested on: Danio rerio larvae (5 dpf); experiment: optomotor response to fast red moving lines, difference vs DMSO (percentage points (treated minus DMSO)); higher = more of the behaviour than the DMSO vehicle control; conditions: 10 µM; exposure time: 3 h pre-incubation + 3 h imaging
Experimental: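 5-dpf wild-type zebrafish larvae were imaged in 96-well plates. They were treated with 190 Tocris FDA-approved drugs at 10 µM (1 µl/ml DMSO) for 3 h before and 3 h during imaging at 28.5 °C, 48 larvae per drug. Automated image analysis gave % time moving and optomotor responses. Values are drug group mean minus DMSO vehicle mean (n=844), in percentage points, for 10 behaviours.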

Structure (SMILES)	optomotor response
CC(C)C(=O)OCC(=O)[C@@]12O[C@H](C3CCCCC3)O[C@@H]1C[C@H]1[C@@H]3CCC4=CC(=O)C=C[C@]4(C)[C@H]3[C@@H](O)C[C@@]12C [Ciclesonide]	-3.93
Nc1ncn([C@@H]2O[C@H](CO)[C@@H](O)[C@H]2O)c(=O)n1 [5-Azacytidine]	1.5
C[C@@H]1C[C@H]2[C@@H]3CCC4=CC(=O)C=C[C@]4(C)[C@@]3(F)[C@@H](O)C[C@]2(C)[C@@]1(O)C(=O)CO [Dexamethasone]	0.576
O=C1CCc2cc(OCCCCc3nnnn3C3CCCCC3)ccc2N1 [Cilostazol]	-1.51
Cc1nc(-c2ccc(OCC(C)C)c(C#N)c2)sc1C(=O)O [Febuxostat]	8.02
O=C(O)C[C@H](O)C[C@H](O)/C=C/c1c(C2CC2)nc2ccccc2c1-c1ccc(F)cc1 [Pitavastatin calcium]	9.78
Nc1nc(F)nc2c1ncn2[C@@H]1O[C@H](CO)[C@@H](O)[C@@H]1O [Fludarabine]	-4.77
O=C(Nc1c(Cl)cncc1Cl)c1ccc(OC(F)F)c(OCC2CC2)c1 [Roflumilast]	-10.8
COc1ccccc1OCC(O)CN1CCN(CC(=O)Nc2c(C)cccc2C)CC1 (stereo not given) [Ranolazine dihydrochloride]	9.26
CN(C)CCc1c[nH]c2ccc(C[C@H]3COC(=O)N3)cc12 [Zolmitriptan]	-9.74
CC(C)N(CCCCOCC(=O)NS(C)(=O)=O)c1cnc(-c2ccccc2)c(-c2ccccc2)n1 [Selexipag]	-6.49
C[C@]12CC[C@@H]3c4ccc(O)cc4C[C@@H](CCCCCCCCC[S+]([O-])CCCC(F)(F)C(F)(F)F)[C@H]3[C@@H]1CC[C@@H]2O (stereo not given in full)	3.52
N#C[C@@H]1C[C@@H]2C[C@@H]2N1C(=O)[C@@H](N)C12CC3CC(CC(O)(C3)C1)C2 [Saxagliptin hydrochloride]	-7.58
NC(=O)OCC(COC(N)=O)c1ccccc1 [Felbamate]	8.45
CCOC(=O)c1ncn2c1CN(C)C(=O)c1cc(F)ccc1-2 [Flumazenil]	9.89
CN1CCC[C@@H]1CCO[C@](C)(c1ccccc1)c1ccc(Cl)cc1 [Clemastine fumarate]	13.4
COC(=O)C1=C(C)NC(C)=C(C(=O)OC(C)C)C1c1cccc2nonc12 (stereo not given) [Isradipine]	-16.6
Nc1nc(Cl)nc2c1ncn2[C@@H]1O[C@H](CO)[C@@H](O)[C@@H]1F [Clofarabine]	-10.5
CN(C)CC/C=C1/c2ccccc2COc2ccc(CC(=O)O)cc21 [Olopatadine hydrochloride]	5.8
CCc1c2c(nc3ccc(OC(=O)N4CCC(N5CCCCC5)CC4)cc13)-c1cc3c(c(=O)n1C2)COC(=O)[C@]3(O)CC	0.47

Structure (SMILES)	optomotor response
C[C@]12CCC(=O)C=C1CC[C@@H]1[C@@H]2[C@@H](O)C[C@@]2(C)[C@H]1CC[C@]2(O)C(=O)CO [Hydrocortisone]	-1.8
O=C(O)CCCc1ccccc1 [Sodium 4-Phenylbutyrate]	-11
CC1(C)O[C@@H]2[C@@H](CO[C@@]3(COS(N)(=O)=O)OC(C)(C)O[C@@H]23)O1 [Topiramate]	-10.6
CN1CC[C@@H](NC(=O)Nc2ccc(C#N)cc2)C[C@@H]1c1nc2ccccc2[nH]1	-0.171
Brc1c(NC2=NCCN2)ccc2nccnc12	16.1
CN(CCOc1ccc(CC2SC(=O)NC2=O)cc1)c1ccccn1 (stereo not given) [Rosiglitazone]	-14.3
COc1ccc(-c2ccc3cc(C(=O)O)ccc3c2)cc1C12CC3CC(CC(C3)C1)C2 [Adapalene]	-11.7
Nc1nc2[nH]cc(CCc3ccc(C(=O)N[C@@H](CCC(=O)O)C(=O)O)cc3)c2c(=O)[nH]1 [Pemetrexed]	-14.2
OCc1cc(C(O)CNCCCCCCOCCCCc2ccccc2)ccc1O (stereo not given) [Salmeterol xinafoate]	-5.49
O=c1n(CCCN2CCN(c3cccc(Cl)c3)CC2)nc2ccccn12 [Trazodone hydrochloride]	5.34
CCCCCOC(=O)Nc1nc(=O)n([C@@H]2O[C@H](C)[C@@H](O)[C@H]2O)cc1F [Capecitabine]	5.07
CS(=O)(=O)CCNCc1ccc(-c2ccc3ncnc(Nc4ccc(OCc5cccc(F)c5)c(Cl)c4)c3c2)o1 [Lapatinib]	-0.638
CCCc1nn(C)c2c(=O)[nH]c(-c3cc(S(=O)(=O)N4CCN(C)CC4)ccc3OCC)nc12 [Sildenafil citrate]	-12.3
CC(C)Nc1cccnc1N1CCN(C(=O)c2cc3cc(NS(C)(=O)=O)ccc3[nH]2)CC1 [Delavirdine mesylate]	-17
NS(=O)(=O)c1cc2c(cc1Cl)NC(C1CC3C=CC1C3)NS2(=O)=O (stereo not given) [Cyclothiazide]	-3.47
Cc1ccc(-c2cc(C(F)(F)F)nn2-c2ccc(S(N)(=O)=O)cc2)cc1 [Celecoxib]	-11.4
COc1c(C)c2c(c(O)c1C/C=C(\C)CCC(=O)OCCN1CCOCC1)C(=O)OC2 [Mycophenolate mofetil]	2.27
CC[C@H](C)C(=O)O[C@H]1C[C@@H](C)C=C2C=C[C@H](C)[C@H](CC[C@@H]3C[C@@H](O)CC(=O)O3)[C@H]21 [Lovastatin]	-4.95
NS(=O)(=O)c1cc(C(=O)O)c(NCc2ccco2)cc1Cl [Furosemide]	0.619
C[C@H](Cc1cc2c(c(C(N)=O)c1)N(CCCO)CC2)NCCOc1ccccc1OCC(F)(F)F [Silodosin]	11.4
